Screen size: about 310,000 compounds; about 2,200 (0.71%) showed an effect of 50% or more. Effects have a minus sign here. The list comes from a sample in which strong results are over-represented; it also holds similar structures and randomly drawn compounds.

human ether-à-go-go-related gene (hERG) potassium channel, sequence (Q12809 whole entry, looked up): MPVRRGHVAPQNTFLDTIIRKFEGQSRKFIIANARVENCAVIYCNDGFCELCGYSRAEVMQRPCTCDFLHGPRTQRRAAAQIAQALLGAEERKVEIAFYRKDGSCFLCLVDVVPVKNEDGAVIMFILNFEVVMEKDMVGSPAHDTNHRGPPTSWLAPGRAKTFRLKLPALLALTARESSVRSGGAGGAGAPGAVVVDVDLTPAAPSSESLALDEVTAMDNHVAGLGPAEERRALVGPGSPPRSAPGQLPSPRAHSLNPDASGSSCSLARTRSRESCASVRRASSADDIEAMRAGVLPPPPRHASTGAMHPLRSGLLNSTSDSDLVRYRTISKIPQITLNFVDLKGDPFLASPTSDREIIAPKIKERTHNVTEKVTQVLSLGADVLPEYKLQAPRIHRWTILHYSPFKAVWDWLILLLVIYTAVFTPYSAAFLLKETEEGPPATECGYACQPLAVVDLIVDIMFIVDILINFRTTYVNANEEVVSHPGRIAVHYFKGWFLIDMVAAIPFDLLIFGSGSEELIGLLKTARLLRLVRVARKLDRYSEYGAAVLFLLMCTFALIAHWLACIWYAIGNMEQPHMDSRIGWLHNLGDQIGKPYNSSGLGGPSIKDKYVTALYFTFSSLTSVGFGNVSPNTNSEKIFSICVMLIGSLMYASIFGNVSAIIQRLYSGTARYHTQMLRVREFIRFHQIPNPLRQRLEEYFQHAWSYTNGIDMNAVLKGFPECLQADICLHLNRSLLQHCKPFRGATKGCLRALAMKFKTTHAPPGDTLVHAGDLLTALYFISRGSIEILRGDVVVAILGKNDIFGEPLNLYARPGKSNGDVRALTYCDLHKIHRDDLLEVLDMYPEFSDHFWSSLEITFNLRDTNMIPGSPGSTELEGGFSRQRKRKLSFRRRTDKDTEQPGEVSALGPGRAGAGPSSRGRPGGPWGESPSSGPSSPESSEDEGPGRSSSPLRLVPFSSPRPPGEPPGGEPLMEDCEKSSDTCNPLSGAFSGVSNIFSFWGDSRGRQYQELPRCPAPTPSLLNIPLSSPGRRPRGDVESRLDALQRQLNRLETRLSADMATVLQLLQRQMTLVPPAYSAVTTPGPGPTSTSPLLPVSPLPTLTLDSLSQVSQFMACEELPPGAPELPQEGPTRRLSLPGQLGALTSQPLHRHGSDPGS

The assay has as its target human ether-à-go-go-related gene (hERG) potassium channel (human, UniProt Q12809). In words: primary screen, population patch clamp on CHO cells stably expressing hERG; higher = less effect of the substance.
In the case of `CCOC(=O)C1(Cc2cccc(OC)c2)CCN(Cc2ccc(OC)c(O)c2)CC1`, the “hERG current change (%, negative = inhibition) at 1uM” value turned out to be -16.9%.

Consider `COCCNC(=S)Nc1ccc2nc(N3CCOCC3)cc(C)c2c1`, for which the “hERG current change (%, negative = inhibition) at 1uM” value was 14.9%. Turning to `Cc1cc(C)c2cc(CN(Cc3ccc4c(c3)OCO4)Cc3nnnn3Cc3ccco3)c(=O)[nH]c2c1`, the “hERG current change (%, negative = inhibition) at 1uM” value came to 10.8%. In the case of `O=C(Cn1cc(/C=C\[N+](=O)[O-])c2ccccc21)Nc1ccccc1` it was 8.45%; in that of `O=C(Nc1ccc(Cl)cc1)N(CCCN1CCOCC1)Cc1cccs1`, -55%; in that of `N=C1/C(=C/c2ccc(OCc3ccccc3F)cc2)C(=O)N=C2SC(CC(=O)N3CCOCC3)=NN12`, 12.2%.

On to `O=C(CCCC(=O)OCC(=O)c1ccc(F)cc1)Nc1cc(C(F)(F)F)ccc1Cl`, for which the “hERG current change (%, negative = inhibition) at 1uM” value worked out at 12%. On to `N#CCC1c2ccccc2CCN1C(=O)Nc1ccc(C(F)(F)F)cc1` (centres unmarked), for which the “hERG current change (%, negative = inhibition) at 1uM” value worked out at -4.23%. For the compound `CN(C)S(=O)(=O)N1CCN(c2ccccc2)CC1`, the “hERG current change (%, negative = inhibition) at 1uM” value is -0.132%. `Cl.OC(COCC1COc2ccccc2O1)CN1CCN(c2ccccc2F)CC1` (centres unmarked): the “hERG current change (%, negative = inhibition) at 1uM” value came to -19.9%. For the compound `CCc1cc(=O)oc2cc(C)cc(OCC(=O)NCCCn3ccnc3)c12`, the “hERG current change (%, negative = inhibition) at 1uM” value is reported as -7.42%. For `O=C(CSc1nnc(-c2cccs2)n1-c1ccccc1)NCc1ccco1`, the “hERG current change (%, negative = inhibition) at 1uM” value was -65.9%. As for `Cc1nc2ccccn2c1CN(C)C(=O)C1CCC(=O)N(CCc2cccc(F)c2)C1` (centres unmarked), the “hERG current change (%, negative = inhibition) at 1uM” value is recorded as -10.4%. In the case of `Cc1ccc(CN2CCN(Cc3ccccn3)CC2CCO)cc1` (centres unmarked) it was -5.1%. The same measure for `COC(=O)CNS(=O)(=O)c1ccc(C)cc1`: 11.1%; for `COCC(=O)N1CCN(c2ccc([N+](=O)[O-])cc2)CC1`: -31.5%. As for `Cc1ccc(S(=O)(=O)N(C)c2ccc(C(=O)Nc3c(C)n(C)n(-c4ccccc4)c3=O)cc2)cc1`, the “hERG current change (%, negative = inhibition) at 1uM” value is 4.15%.

Turning to `N#Cc1ccc(N2CCCNCC2)nc1`, the “hERG current change (%, negative = inhibition) at 1uM” value is on record as -90.9%. Turning to `Cc1cc(N2CCC(C)CC2)nc2ccc(N3C(=O)CCC3=O)cc12`, the “hERG current change (%, negative = inhibition) at 1uM” value amounted to 9.64%. Turning to `Cc1nnsc1C(=O)N1CCN(c2ccc(C#N)cn2)CC1`, the “hERG current change (%, negative = inhibition) at 1uM” value is reported as 3.48%.

In the case of `CCCn1c2ccccc2c2cnn(CC(=O)NC3CCCC(C)C3C)c(=O)c21` (centres unmarked), the “hERG current change (%, negative = inhibition) at 1uM” value is 11.4%. The same measure for `CCOC(=O)c1cnc2c(C(=O)OC)cccc2c1NCc1cccnc1`: -55.5%.

For `CN1CCN(CCOCCOc2ccc(Br)cc2Cl)CC1.O=C(O)C(=O)O`, the “hERG current change (%, negative = inhibition) at 1uM” value is 10.1%.

As to `O=C(Nc1ccccc1N1CCN(C(=O)c2ccc(Cl)cc2)CC1)c1ccc2c(c1)OCO2`, the “hERG current change (%, negative = inhibition) at 1uM” value is reported as -5.35%. Regarding `COc1ccc2c(c1)[nH]c1c(=O)n(CCN3CCCC3)cnc12`, the “hERG current change (%, negative = inhibition) at 1uM” value is -17.4%. As for `CCC(C)n1c(=N)c(C#N)cc2c(=O)n3cc(C)ccc3nc21` (centres unmarked), the “hERG current change (%, negative = inhibition) at 1uM” value stood at -22%. The same measure for `OCCCn1c(C2CCCN2c2nc(-c3ccc(F)cc3)cs2)nc2cc(C(F)(F)F)ccc21` (centres unmarked): 2.52%. On to `COC(=O)c1[nH]c2ccc(Br)cc2c1NC(=O)CN1CCCc2ccccc21`, for which the “hERG current change (%, negative = inhibition) at 1uM” value turned out to be 8.7%. `Cn1cc(CN2CCC(C(=O)Nc3cccc(-c4cccc(F)c4)c3)CC2)cn1`: the “hERG current change (%, negative = inhibition) at 1uM” value was -37.9%. The same measure for `COC(=O)c1c(NC(=O)CN2CCN(Cc3ccc4c(c3)OCO4)CC2)sc(C)c1C.O=C(O)C(=O)O`: 5.45%; for `CCOC(=O)C1(CCc2ccccc2)CCN(C2CCSCC2)CC1`: -80.7%; for `N#Cc1ccc(C(=O)Nc2nc(-c3cccs3)c(C(=O)C(F)(F)F)s2)cc1`: -18.6%. Regarding `Cc1ccc(C(=O)COC(=O)CCC(=O)Nc2ccccc2Cl)cc1[N+](=O)[O-]`, the “hERG current change (%, negative = inhibition) at 1uM” value came to 8.32%. `CC(C)c1ccc(/C=C(\NC(=O)c2ccccc2)C(=O)NCCCN2CCOCC2)cc1`: the “hERG current change (%, negative = inhibition) at 1uM” value is recorded as -35.8%. With `Cc1ccc(NC(=S)NNC(=O)Cn2nc(C(F)F)cc2C(F)F)cc1`, the “hERG current change (%, negative = inhibition) at 1uM” value turned out to be 13.6%. On to `CCOC(=O)C1(C)/C(=N/Nc2ccccc2)C(=O)C(=O)N1c1ccccc1` (centres unmarked), for which the “hERG current change (%, negative = inhibition) at 1uM” value was -3.13%. As for `COc1ccc(C(=O)N2CCN(Cc3ccc4c(c3)OCO4)CC2)cc1[N+](=O)[O-]`, the “hERG current change (%, negative = inhibition) at 1uM” value is recorded as -6.08%. As to `CC1(C)CC(=O)CC2(C1)NCC(c1ccccc1)c1c2[nH]c2ccccc12.Cl` (centres unmarked), the “hERG current change (%, negative = inhibition) at 1uM” value is -83.4%. In the case of `CSC1=N/C(=C\c2ccccc2Cl)C(=O)N1N(C)C`, the “hERG current change (%, negative = inhibition) at 1uM” value was 1.86%.

In the case of `Cc1noc(C)c1COC(=O)c1cccc(S(=O)(=O)N2c3ccccc3CC2C)c1` (centres unmarked), the “hERG current change (%, negative = inhibition) at 1uM” value was 10.5%. On to `CCOc1ccc(-n2c(SCc3ccc(C#N)cc3)nnc2-c2cccnc2)cc1`, for which the “hERG current change (%, negative = inhibition) at 1uM” value was -65.1%. The same measure for `O=C(CCc1nnc(-c2ccccc2)o1)NCc1cc(F)ccc1F`: 0.576%; for `Cc1ccc(S(=O)(=O)NC2CCC(C(=O)O)CC2)cc1` (centres unmarked): 9.17%; for `C=CCS(=O)(=O)N1CCCC(C(=O)c2cccc(Cl)c2)C1` (centres unmarked): 14.2%.

Regarding `Cc1ccc(C(=O)OCC(=O)Nc2ccc(S(N)(=O)=O)cc2)c(O)c1`, the “hERG current change (%, negative = inhibition) at 1uM” value is 7.79%. `CC1(C)CC(=O)C2=C(C1)N(c1ccc(F)cc1)C(N)=C(C#N)C2c1cccs1` (centres unmarked): the “hERG current change (%, negative = inhibition) at 1uM” value was 4.89%. Turning to `O=C(c1cc([N+](=O)[O-])ccc1N1CCCCC1)N1CCc2ccccc21`, the “hERG current change (%, negative = inhibition) at 1uM” value is given as 8.63%. Turning to `Cc1cc(C)cc(NC(=S)NC2CC3CCCC(C2)N3C2CC2)c1` (centres unmarked), the “hERG current change (%, negative = inhibition) at 1uM” value was -32%. With `Cc1cccc(C2c3[nH]c4ccccc4c3CCN2C(=O)c2cc(CC(C)C)nc(C)n2)n1` (centres unmarked), the “hERG current change (%, negative = inhibition) at 1uM” value is listed as 14%. As for `COc1ccc(/C=C/CN2CCN(Cc3ccc(F)cc3)C(CCO)C2)cc1` (centres unmarked), the “hERG current change (%, negative = inhibition) at 1uM” value is recorded as -3.48%. Consider `CC(Sc1nc2ccc(Br)cc2[nH]1)C(=O)O` (centres unmarked), for which the “hERG current change (%, negative = inhibition) at 1uM” value came out at -11.3%. With `Cc1ccc(-c2csc3nc(C(C)C)oc(=O)c23)c(C)c1`, the “hERG current change (%, negative = inhibition) at 1uM” value is reported as 13.5%. With `Cc1c(C(=O)N2CCC(Cc3ccccc3)CC2)sc2ncnc(N3CCC(C)CC3)c12`, the “hERG current change (%, negative = inhibition) at 1uM” value stood at 9.72%.
